ChEMBL document CHEMBL3988442, “University of Dundee, Small-Polar-MMV Screening Library” (2021)
For part of these data: Entries with a potency or affinity are not part of this list.

Tests used:
Parameters in all cases: scale not given: direction of the effect not stated beside the values
[1] = biological target: Protein translocase subunit SecA (Escherichia coli (strain K12)) (UniProt P10408); assay: Assay to Identify E. coli SecA ATPase Inhibitors; type: functional; conditions: 30 µM
[2] = biological target: T1, Ubiquitin-activating enzyme e1, putative (Leishmania donovani (strain BPK282A1)) (UniProt E9BSI1); assay: Leishmania donovani Ubiquitin Activating Enzyme (LdE1); type: functional; conditions: 30 µM
T1 sequence (whole entry): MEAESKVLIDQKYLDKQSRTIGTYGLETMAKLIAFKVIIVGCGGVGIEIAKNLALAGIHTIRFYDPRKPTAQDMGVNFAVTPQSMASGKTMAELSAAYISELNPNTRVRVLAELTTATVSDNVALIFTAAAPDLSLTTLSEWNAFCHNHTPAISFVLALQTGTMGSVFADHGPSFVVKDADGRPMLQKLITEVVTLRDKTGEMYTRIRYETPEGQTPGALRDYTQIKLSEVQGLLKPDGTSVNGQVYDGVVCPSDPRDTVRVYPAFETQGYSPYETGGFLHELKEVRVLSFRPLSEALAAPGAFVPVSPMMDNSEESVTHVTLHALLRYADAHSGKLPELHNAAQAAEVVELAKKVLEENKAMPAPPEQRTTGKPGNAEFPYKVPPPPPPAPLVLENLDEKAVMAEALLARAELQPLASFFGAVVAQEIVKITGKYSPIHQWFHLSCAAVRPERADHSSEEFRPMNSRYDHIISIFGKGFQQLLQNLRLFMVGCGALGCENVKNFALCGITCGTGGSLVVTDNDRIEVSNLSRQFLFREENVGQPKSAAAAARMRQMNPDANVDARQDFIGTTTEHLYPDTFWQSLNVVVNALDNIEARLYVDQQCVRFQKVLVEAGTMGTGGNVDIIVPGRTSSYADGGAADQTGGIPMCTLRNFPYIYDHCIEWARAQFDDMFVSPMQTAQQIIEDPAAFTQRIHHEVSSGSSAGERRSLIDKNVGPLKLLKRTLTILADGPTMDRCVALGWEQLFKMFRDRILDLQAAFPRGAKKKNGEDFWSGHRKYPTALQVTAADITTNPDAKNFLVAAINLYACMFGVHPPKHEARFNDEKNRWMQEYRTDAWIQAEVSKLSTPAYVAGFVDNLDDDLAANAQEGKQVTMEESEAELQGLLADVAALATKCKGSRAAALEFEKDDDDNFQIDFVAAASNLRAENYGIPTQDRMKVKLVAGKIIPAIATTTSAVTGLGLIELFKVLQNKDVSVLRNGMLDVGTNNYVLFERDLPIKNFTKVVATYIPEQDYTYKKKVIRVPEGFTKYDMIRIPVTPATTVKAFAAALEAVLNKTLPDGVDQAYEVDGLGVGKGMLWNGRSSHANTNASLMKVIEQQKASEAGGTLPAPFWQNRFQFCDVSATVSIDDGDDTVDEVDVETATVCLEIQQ

[3] = biological target: AMP-activated protein kinase, AMPK (Homo sapiens) (UniProt P54646+O43741+P54619+Q9UGJ0+Q9Y478+Q13131+Q9UGI9); assay: AMP-dependent Kinase enzyme assay. An in vitro enzyme assay that detects ADP turnover that is directly proportional to AMPK activity. This uses naive AMPK that is activated during the assay with MK-8722; type: functional; conditions: 30 µM
[4] = biological target: Sialic acid-binding Ig-like lectin 9 (Homo sapiens) (UniProt Q9Y336); assay: Hs-Siglec9 ALPHAscreen SOP 20170721; conditions: 10 µM
Trypanosoma cruzi = assay: Trypanosoma cruzi phosphomannomutase and mannose-1-phosphate guanylyltransferase assay; type: functional; conditions: 10 µM
[5] = biological target: T2, Arginase-2, mitochondrial (Homo sapiens) (UniProt P78540); assay: in vitro enzyme assay to detect the production of urea directly proportional to the activity of Arginase II; type: functional; conditions: 33.3 µM; note: in the data most compounds retested in dose-response had high values
T2 sequence (whole entry): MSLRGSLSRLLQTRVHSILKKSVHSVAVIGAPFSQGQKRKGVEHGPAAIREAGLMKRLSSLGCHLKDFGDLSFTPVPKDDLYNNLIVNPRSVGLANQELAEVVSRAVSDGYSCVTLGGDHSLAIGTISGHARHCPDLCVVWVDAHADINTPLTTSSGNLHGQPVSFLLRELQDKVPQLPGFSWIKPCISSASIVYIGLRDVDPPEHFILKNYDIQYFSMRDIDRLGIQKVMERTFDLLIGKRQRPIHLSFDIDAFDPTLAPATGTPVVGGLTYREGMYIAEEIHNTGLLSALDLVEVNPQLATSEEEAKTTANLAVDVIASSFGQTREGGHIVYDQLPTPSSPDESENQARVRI

[6] = biological target: T3, Proteasome subunit beta (Trypanosoma cruzi) (UniProt O96673); assay: Trypanosoma cruzi proteasome chymotrypsin-like activity (TcProtChymo) assay.; note: in the data most compounds retested in dose-response had high values; type: functional; conditions: 9.37 µM
T3 sequence (whole entry): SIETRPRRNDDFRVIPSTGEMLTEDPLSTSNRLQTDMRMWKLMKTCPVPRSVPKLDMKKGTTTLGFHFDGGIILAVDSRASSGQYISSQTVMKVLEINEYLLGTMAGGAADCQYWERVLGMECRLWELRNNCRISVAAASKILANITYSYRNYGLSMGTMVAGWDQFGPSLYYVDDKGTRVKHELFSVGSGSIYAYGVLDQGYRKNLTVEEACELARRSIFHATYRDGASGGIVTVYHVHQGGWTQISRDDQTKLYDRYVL

Homo sapiens = species on record: Homo sapiens; assay: To identify inhibition of the IFN signalling (Jak-Stat) pathway via expression of an eGFP reporter gene under the control of an IFN-stimulated response element (ISRE) containing MxA promoter.; type: functional; conditions: 30 µM
[7] = biological target: T4, Tyrosyl-tRNA synthetase, putative (Trypanosoma cruzi (strain CL Brener)) (UniProt Q4DSP6); assay: Trypanosoma cruzi tyrosyl tRNA synthetase (TcYRS) _High Tyrosine SOP; type: functional; conditions: 30 µM; note: in the data most compounds retested in dose-response had high values
T4 sequence (whole entry): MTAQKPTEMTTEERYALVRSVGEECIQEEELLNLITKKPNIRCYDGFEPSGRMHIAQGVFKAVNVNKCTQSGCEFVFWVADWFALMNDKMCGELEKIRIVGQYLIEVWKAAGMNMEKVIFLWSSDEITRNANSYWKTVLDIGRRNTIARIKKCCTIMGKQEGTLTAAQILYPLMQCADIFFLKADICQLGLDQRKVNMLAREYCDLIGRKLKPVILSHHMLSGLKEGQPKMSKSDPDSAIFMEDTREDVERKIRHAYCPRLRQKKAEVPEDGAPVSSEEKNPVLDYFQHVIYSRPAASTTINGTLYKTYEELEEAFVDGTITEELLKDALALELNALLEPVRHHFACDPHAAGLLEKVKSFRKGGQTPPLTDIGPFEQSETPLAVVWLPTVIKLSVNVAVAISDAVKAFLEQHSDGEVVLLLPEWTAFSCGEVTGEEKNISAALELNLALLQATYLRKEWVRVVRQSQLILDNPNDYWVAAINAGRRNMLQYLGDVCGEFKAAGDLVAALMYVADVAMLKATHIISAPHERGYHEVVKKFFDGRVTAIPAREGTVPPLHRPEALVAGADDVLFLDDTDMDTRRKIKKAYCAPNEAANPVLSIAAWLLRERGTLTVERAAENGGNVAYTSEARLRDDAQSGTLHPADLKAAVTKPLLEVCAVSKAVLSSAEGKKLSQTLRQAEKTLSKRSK

[8] = biological target: T4, Tyrosyl-tRNA synthetase, putative (Trypanosoma cruzi (strain CL Brener)); assay: Trypanosoma cruzi tyrosyl tRNA synthetase (TcYRS) SOP; type: functional; conditions: 30 µM
[9] = biological target: Chromo domain-containing protein 1 (Saccharomyces cerevisiae (strain ATCC 204508 / S288c) (Baker's yeast)) (UniProt P32657); assay: ScCHD-1 Enzyme Inhibition Assay; type: functional; conditions: 30 µM; note: in the data most compounds retested in dose-response had high values
Sequence of Chromo domain-containing protein 1 (Saccharomyces cerevisiae (strain ATCC 204508 / S288c) (Baker's yeast)) (P32657 whole entry, the tested form may be a part): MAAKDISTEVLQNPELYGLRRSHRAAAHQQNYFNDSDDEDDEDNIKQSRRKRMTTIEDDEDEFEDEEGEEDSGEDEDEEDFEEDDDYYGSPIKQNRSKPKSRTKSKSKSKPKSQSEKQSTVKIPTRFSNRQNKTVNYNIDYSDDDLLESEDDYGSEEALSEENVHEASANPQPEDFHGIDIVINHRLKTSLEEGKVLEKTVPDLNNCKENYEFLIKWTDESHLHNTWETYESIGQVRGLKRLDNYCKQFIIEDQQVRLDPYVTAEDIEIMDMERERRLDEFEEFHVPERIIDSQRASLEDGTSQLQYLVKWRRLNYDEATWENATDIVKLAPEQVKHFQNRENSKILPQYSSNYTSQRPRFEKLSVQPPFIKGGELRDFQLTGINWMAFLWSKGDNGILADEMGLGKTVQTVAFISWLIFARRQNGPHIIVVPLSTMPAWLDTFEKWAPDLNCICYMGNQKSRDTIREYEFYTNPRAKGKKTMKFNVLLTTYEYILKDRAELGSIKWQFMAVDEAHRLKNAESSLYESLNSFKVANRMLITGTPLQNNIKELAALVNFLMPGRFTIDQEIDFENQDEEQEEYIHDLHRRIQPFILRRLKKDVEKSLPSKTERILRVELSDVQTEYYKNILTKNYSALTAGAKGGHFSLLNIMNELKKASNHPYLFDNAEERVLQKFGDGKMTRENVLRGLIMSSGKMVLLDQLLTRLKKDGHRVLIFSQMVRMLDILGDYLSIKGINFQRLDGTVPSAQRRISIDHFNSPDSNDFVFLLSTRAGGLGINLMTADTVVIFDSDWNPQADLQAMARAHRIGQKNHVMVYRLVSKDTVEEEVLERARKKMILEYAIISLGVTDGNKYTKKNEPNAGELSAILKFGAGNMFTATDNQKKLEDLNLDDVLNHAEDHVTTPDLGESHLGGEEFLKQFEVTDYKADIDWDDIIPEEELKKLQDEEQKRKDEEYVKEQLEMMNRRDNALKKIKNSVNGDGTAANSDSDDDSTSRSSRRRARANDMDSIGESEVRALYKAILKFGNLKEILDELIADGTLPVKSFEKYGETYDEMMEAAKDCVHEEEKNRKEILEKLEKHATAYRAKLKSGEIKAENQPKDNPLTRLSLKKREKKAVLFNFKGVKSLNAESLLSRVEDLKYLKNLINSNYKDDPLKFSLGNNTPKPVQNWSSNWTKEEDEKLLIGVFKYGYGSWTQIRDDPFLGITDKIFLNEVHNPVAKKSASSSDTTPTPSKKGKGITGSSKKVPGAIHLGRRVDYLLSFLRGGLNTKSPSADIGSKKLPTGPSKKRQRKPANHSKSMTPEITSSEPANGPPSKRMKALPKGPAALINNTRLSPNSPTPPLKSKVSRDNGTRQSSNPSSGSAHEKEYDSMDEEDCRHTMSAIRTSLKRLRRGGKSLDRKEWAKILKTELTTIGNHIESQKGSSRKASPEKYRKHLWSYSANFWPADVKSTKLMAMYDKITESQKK

Sequence of Protein translocase subunit SecA (Escherichia coli (strain K12)) (P10408 whole entry): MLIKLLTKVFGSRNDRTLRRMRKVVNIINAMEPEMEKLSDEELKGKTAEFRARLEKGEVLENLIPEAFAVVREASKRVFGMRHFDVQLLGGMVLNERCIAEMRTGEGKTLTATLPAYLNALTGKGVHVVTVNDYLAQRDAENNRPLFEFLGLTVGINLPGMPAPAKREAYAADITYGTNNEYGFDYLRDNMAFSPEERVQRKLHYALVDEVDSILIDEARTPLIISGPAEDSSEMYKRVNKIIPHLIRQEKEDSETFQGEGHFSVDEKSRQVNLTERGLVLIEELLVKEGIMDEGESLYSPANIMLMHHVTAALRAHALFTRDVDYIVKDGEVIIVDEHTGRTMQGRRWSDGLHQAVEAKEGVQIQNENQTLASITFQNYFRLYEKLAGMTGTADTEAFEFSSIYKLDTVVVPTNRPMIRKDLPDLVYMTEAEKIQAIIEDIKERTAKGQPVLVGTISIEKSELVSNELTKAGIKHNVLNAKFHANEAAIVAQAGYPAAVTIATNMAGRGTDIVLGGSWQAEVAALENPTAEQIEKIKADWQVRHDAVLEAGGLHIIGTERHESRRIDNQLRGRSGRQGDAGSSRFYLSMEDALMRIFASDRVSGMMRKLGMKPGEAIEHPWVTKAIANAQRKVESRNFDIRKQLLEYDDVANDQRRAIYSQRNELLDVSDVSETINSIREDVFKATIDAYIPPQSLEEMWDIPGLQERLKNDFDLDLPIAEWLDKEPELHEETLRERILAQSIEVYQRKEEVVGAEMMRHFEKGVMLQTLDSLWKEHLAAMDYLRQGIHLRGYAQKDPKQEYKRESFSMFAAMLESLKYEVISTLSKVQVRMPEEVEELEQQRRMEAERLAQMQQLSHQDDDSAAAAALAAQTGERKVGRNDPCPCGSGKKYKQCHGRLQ
Sequence of Sialic acid-binding Ig-like lectin 9 (Homo sapiens) (Q9Y336 whole entry): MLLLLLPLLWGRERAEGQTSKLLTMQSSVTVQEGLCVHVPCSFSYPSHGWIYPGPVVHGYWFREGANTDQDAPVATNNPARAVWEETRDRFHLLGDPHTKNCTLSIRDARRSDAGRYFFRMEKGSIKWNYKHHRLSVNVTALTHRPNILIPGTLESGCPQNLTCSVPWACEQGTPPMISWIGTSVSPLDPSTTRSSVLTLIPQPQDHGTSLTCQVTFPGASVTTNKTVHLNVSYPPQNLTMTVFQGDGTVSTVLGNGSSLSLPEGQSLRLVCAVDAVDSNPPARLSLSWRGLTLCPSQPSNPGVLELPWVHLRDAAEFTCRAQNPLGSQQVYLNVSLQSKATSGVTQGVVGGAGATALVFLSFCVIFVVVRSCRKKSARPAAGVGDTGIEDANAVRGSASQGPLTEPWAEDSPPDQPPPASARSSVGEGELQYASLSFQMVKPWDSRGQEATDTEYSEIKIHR

Question: With CN1CCN(C[C@@H]2OC[C@H]3CN(Cc4ccsc4)CC[C@H]32)CC1 as the molecule, how does the Percent Effect [1] read?
Answer: -2.51%

Question: What about the Percent Effect [2] of the same molecule?
Answer: 0%

Question: And the Percent Effect [3]?
Answer: 1.23%

Question: What about the Percent Effect [4] of the same molecule?
Answer: -2.48%

Question: What about the Percent Effect (Trypanosoma cruzi) of the same molecule?
Answer: 6.95%

Question: And the Percent Effect [5]?
Answer: -43.2%

Question: And the Percent Effect [6]?
Answer: 5.81%

Question: What about the Percent Effect (Homo sapiens) of the same molecule?
Answer: -3.23%

Question: And the Percent Effect [7]?
Answer: 3.12%

Question: And the Percent Effect [8]?
Answer: 0%

Question: And the Percent Effect [9]?
Answer: -4.8%

Question: For Cc1ncsc1C(=O)N1CCCC(c2noc(C(C)C)n2)C1 (stereo unspecified), which Percent Effect [1] is on record?
Answer: -4.54%

Question: What about the Percent Effect [2] of the same molecule?
Answer: 15.3%

Question: And the Percent Effect [3]?
Answer: -8.18%

Question: What about the Percent Effect [4] of the same molecule?
Answer: 26.1%

Question: What about the Percent Effect (Trypanosoma cruzi) of the same molecule?
Answer: 2.43%

Question: And the Percent Effect [5]?
Answer: 33.5%

Question: And the Percent Effect [6]?
Answer: 15.3%

Question: And the Percent Effect (Homo sapiens)?
Answer: 7.22%

Question: And the Percent Effect [7]?
Answer: 6.32%

Question: And the Percent Effect [8]?
Answer: 15.4%

Question: What about the Percent Effect [9] of the same molecule?
Answer: -10.2%

Question: What does the source list for CNS(=O)(=O)c1cccc(CNC(=O)c2c(C)oc(C)c2C)c1?
Answer: Percent Effect [1]: -3.91%; Percent Effect [2]: 19%; Percent Effect [3]: 6.49%; Percent Effect [4]: -6.49%; Percent Effect (Trypanosoma cruzi): 3.79%; Percent Effect [5]: -1.07%; Percent Effect [6]: 18.4%; Percent Effect (Homo sapiens): 7.61%; Percent Effect [7]: 2.08%; Percent Effect [8]: 15.2%; Percent Effect [9]: 53.2%

Question: With CCOc1ccc(-c2ccnc(CC)n2)cc1C(=O)O as the molecule, how does the Percent Effect [1] read?
Answer: 0.91%

Question: What about the Percent Effect [2] of the same molecule?
Answer: 10.8%

Question: And the Percent Effect [3]?
Answer: -5.65%

Question: And the Percent Effect [4]?
Answer: 16.4%

Question: And the Percent Effect (Trypanosoma cruzi)?
Answer: 2.9%

Question: What about the Percent Effect [5] of the same molecule?
Answer: -0.476%

Question: And the Percent Effect [6]?
Answer: 20%

Question: What about the Percent Effect (Homo sapiens) of the same molecule?
Answer: -11.8%

Question: What about the Percent Effect [7] of the same molecule?
Answer: 8.99%

Question: What about the Percent Effect [8] of the same molecule?
Answer: -2.44%

Question: What about the Percent Effect [9] of the same molecule?
Answer: -1.49%

Question: How did the Percent Effect [1] turn out when Cn1cc(CN2C[C@@H]3COC[C@@H](C(=O)N4CCCCO4)[C@@H]3C2)cn1 was run?
Answer: -2.29%

Question: What about the Percent Effect [2] of the same molecule?
Answer: 2.67%

Question: What about the Percent Effect [3] of the same molecule?
Answer: 9.23%

Question: What about the Percent Effect [4] of the same molecule?
Answer: 1.72%

Question: What about the Percent Effect (Trypanosoma cruzi) of the same molecule?
Answer: 0.787%

Question: What about the Percent Effect [5] of the same molecule?
Answer: 3.03%

Question: What about the Percent Effect [6] of the same molecule?
Answer: 8.19%

Question: What about the Percent Effect (Homo sapiens) of the same molecule?
Answer: 3.52%

Question: What about the Percent Effect [7] of the same molecule?
Answer: 7.45%

Question: And the Percent Effect [8]?
Answer: 8.97%

Question: What about the Percent Effect [9] of the same molecule?
Answer: 1.85%

Question: CS(=O)(=O)c1ccc(OCCNCc2ccc(F)cc2F)cc1 was tested. Which Percent Effect [1] did it give?
Answer: -5.74%

Question: And the Percent Effect [2]?
Answer: 8.22%

Question: And the Percent Effect [3]?
Answer: 1.54%

Question: What about the Percent Effect [4] of the same molecule?
Answer: 2.33%

Question: And the Percent Effect (Trypanosoma cruzi)?
Answer: 4.37%

Question: And the Percent Effect [5]?
Answer: -7.19%

Question: And the Percent Effect [6]?
Answer: 9.85%

Question: And the Percent Effect (Homo sapiens)?
Answer: 6.01%

Question: What about the Percent Effect [7] of the same molecule?
Answer: 8.33%

Question: And the Percent Effect [8]?
Answer: 13.6%

Question: What about the Percent Effect [9] of the same molecule?
Answer: -1.49%
